# Out of some 420,000 compounds screened, about 64,000 (15%) were called active. Roughly 27% stayed inconclusive and do not appear here. Calls come from the whole dose curve; as a rule, active = well fitted inhibition curve with a large enough effect; inconclusive = small, poorly fitted or top-dose-only effect; inactive = flat fitted curve, though single readings scatter. A selection follows.
# Assay: qHTS for Inhibitors of human tyrosyl-DNA phosphodiesterase 1 (TDP1): qHTS in cells in absence of CPT; note: nearly all actives have a fitted effect of over 55% in size
# Details: DT40 Tdp1-/- hTDP1 cells, no CPT, ATP luminescence, 48 h; activity change, negative = growth inhibition: at 46.2 µM (top of the series)
# In short: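 Chicken DT40 Tdp1-/- cells complemented with human TDP1, screened without camptothecin (DMSO vehicle only), 400 cells/well. Compounds pin-transferred, cells incubated at 37 °C for at least 48 hr. Growth read as ATP-dependent luminescence (CellTiter-Glo, 30 min at RT).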
# % is set by controls: 0 for no effect and ±100 for the full control effect; potency is the fitted concentration of half-maximal effect.
SMILES,"activity change, negative = growth inhibition",Potency
COc1ccc(Cl)cc1NC(=O)CCN1CCOCC1,-5.12% (inactive),–
COc1ccc(C(=O)n2nc(-c3ccc(C)cc3)nc2N)cc1OC,–,10.3 µM (active)
COc1ccc2oc(=O)c(C(=O)NCc3ccccn3)cc2c1,-20.1% (inactive),–
CC(NC(=S)Nc1ccc(OC(F)F)cc1)c1ccc(F)cc1 (configuration not stated),–,16.4 µM (active)
Cc1occc1C(=O)Nc1cccc(S(=O)(=O)N2CCOCC2)c1,-21.2% (inactive),–
Cc1cc(OC(=O)c2ccc(OC(C)C)cc2)c([N+](=O)[O-])c(=O)[nH]1,-21.1% (inactive),–
COc1ccc(/C=C2/SC(=O)N(CCCCCC(=O)Nc3ccccc3C(=O)O)C2=S)cc1,-28% (inactive),–
O=S(=O)(NCc1ccccn1)c1ccc(Br)s1,-29.1% (inactive),–
CC(=O)Nc1ccc(S(=O)(=O)NNC(=O)CCc2ccccc2)cc1,-3.77% (inactive),–
CC(C)Oc1ccc(Oc2ccc(C(F)(F)F)cn2)cc1,-8.56% (inactive),–
Cc1ccsc1-c1nc(CSCC(=O)NCCN2CCCC2)c(C)o1,4.82% (inactive),–
Cc1ccccc1CSCC(=O)NC(=O)NC(C)(C)C,-25.3% (inactive),–
COc1ccc(N(CC(=O)NCCSCc2cccc(Cl)c2)S(C)(=O)=O)cc1,-10.8% (inactive),–
COc1ccc(OCC(=O)Nc2ccc(NC(=O)c3ccco3)c(C)c2)cc1,0.455% (inactive),–
CCCCNC(=O)N1CCCC(N(C)CCc2ccc(OC)c(OC)c2)C1 (configuration not stated),2.85% (inactive),–
Cc1ccc(S(=O)(=O)N2CCN(C(=O)c3ccc(-n4cncn4)c([N+](=O)[O-])c3)CC2)cc1,-29.7% (inactive),–
COc1ccc(/C(O)=C2\C(=O)C(=O)N(Cc3ccco3)C2c2ccc(OC)cc2OC)cc1 (configuration not stated),-12.4% (inactive),–
CSc1nsc(SC)c1NC(=O)OC1CCCCC1,-24.9% (inactive),–
Cn1ncc2c(N3CCCCC3)nc(NCCCO)nc21,-1.11% (inactive),–
CC(=O)c1c(C)[nH]c(C(=O)NCc2ccc(C)cc2)c1C,-28.4% (inactive),–
O=C(NCc1cn2ccsc2n1)Nc1ccc(Cl)cc1,-20.7% (inactive),–
COc1cc(CN(C)Cc2nc3cc(C(F)(F)F)ccc3c(=O)[nH]2)ccc1OC(F)F,–,18.4 µM (active)
CCCCN(C(=O)c1ccc(OC(F)(F)F)cc1)c1c(N)n(CCC)c(=O)[nH]c1=O,10.6% (inactive),–

SMILES,"activity change, negative = growth inhibition",Potency
CSc1nc(-c2ccco2)nn1C(=O)c1ccccc1Cl,-11.7% (inactive),–
CCn1cc(C(=O)OCC(=O)Nc2cccc(C)c2)c(=O)c2ccc(C)nc21,-0.576% (inactive),–
O=c1c(-c2cccc(Cl)c2)c[nH]n1-c1ccccc1,–,16.4 µM (active)
Nc1nnn(CC(=O)N/N=C/c2ccc(O)cc2)n1,–,inactive
O=C(NCc1ccncc1)C(=O)NCc1ccco1,-11.2% (inactive),–
CC(C)Oc1ccc(S(=O)(=O)N2CCOCC2)cc1NC(=O)C1CCCC1,1.44% (inactive),–
Cc1nc2ccc(C(=O)N/N=C/c3ccc(O)cc3)cc2[nH]1,-4.18% (inactive),–
COc1ccc2ncc3c(-c4ccc(C)c(C)c4)nn(CC(=O)NC4CCCC4)c3c2c1,–,6.51 µM (active)
CC(=O)N1CCC(C(=O)OCc2ccc(Cl)cc2)(c2ccccc2)CC1,–,11.6 µM (active)
COc1cc2c(cc1OC)CN(CC(=O)Nc1ccc(F)cc1)CC2,-8.18% (inactive),–
CCCN(CCC)CCCNC(=O)CNC(=O)c1nn(-c2ccc(OC)cc2)c(=O)c2ccccc12,-16.3% (inactive),–
CCOC(=O)c1cc(NC(=O)c2cccnc2)ccn1,1.41% (inactive),–
CCSc1nnc(SCC(=O)NNC(=O)c2ccccc2F)s1,-3.12% (inactive),–
CCOc1ccc(NS(=O)(=O)c2ccc(N)cc2)nn1,-12.4% (inactive),–
CCC(C)NC(=O)Cn1nc(C(F)(F)F)c2c1CCC2 (configuration not stated),-14% (inactive),–
Cc1ccc2c(c1)c1ncnc(N3CCc4ccccc4C3)c1n2C,–,20.6 µM (active)
CCN1CCN(C(C(=O)NC2CCCC2)c2cc3c(cc2[N+](=O)[O-])OCO3)CC1 (configuration not stated),6.31% (inactive),–
CCn1ccnc1C[C@@H]1COc2ccccc2O1,-21.8% (inactive),–
COc1cc(Cl)c(NC(=O)C(NS(=O)(=O)c2cccs2)C(C)C)c(OC)c1 (configuration not stated),-19.6% (inactive),–
COc1ccc(C(CNC(=O)c2cccnc2SC)N2CCOCC2)cc1 (configuration not stated),-21.2% (inactive),–
CCCc1nc2ccccc2c(C(=O)OCc2nnc(-c3cc(OC)c(OC)c(OC)c3)o2)c1CC,–,23.1 µM (active)
CC(NS(=O)(=O)c1ccc(Br)cc1)C(=O)NCC1CCCO1 (configuration not stated),2.85% (inactive),–
CCCCC(O)(CCCC)C(=O)NN(C(=O)CCl)c1ccccc1,–,20.6 µM (active)

SMILES,"activity change, negative = growth inhibition",Potency
O=C(c1cc2cc(Br)cc(Br)c2oc1=O)N1CCOCC1,3.73% (inactive),–
CC1Cn2c(nnc2-c2cccs2)S1 (configuration not stated),-6.14% (inactive),–
CCNC(=O)CC1C(=O)N(c2ccc(F)cc2)C(=O)N1Cc1ccc(C)cc1 (configuration not stated),2.75% (inactive),–
O=S(=O)(c1ccccc1)c1nc(-c2ccc(Cl)cc2Cl)oc1N1CCCCC1,–,13 µM (active)
O=C(NC(=O)c1ccc(Cl)c(Cl)c1)OC1CCS(=O)(=O)C1 (configuration not stated),-4.5% (inactive),–
COc1ccc(S(=O)(=O)NCC(=O)NCc2cc(=O)n(C)c(=O)n2C)cc1F,6.72% (inactive),–
O=C(NCc1ccccn1)Nc1ccc(Cl)cc1,-0.0857% (inactive),–
O=C(Nc1nc2c(F)cc(F)cc2s1)C1COc2ccccc2O1 (configuration not stated),-25.4% (inactive),–
O=S(=O)(N/N=C\c1cccn1-c1ccccc1)c1ccc2ccccc2c1,-13.6% (inactive),–
Cc1cc([N+](=O)[O-])ccc1NC(=O)C1CCCO1 (configuration not stated),-7.79% (inactive),–
COc1cc(C(=O)Nc2ccc(-n3c(C)nc4ccccc4c3=O)cc2)cc(OC)c1OC,–,18.4 µM (active)
c1ccc(CC2CCN(c3nc4ccccc4n4cnnc34)CC2)cc1,-8.6% (inactive),–
Cn1nc(C(F)(F)F)c2cc(C(=O)N3CCOCC3)sc21,-9.2% (inactive),–
CCOC(=O)C1C(c2ccc(Cl)cc2)NC(=S)NC1(O)C(F)(F)F (configuration not stated),-14.7% (inactive),–
CCCCC(=O)N1CC2(C)CN(C(=O)CCCC)CC(C)(C1)C2=O,-2.18% (inactive),–
COc1cc(Cl)c(S(=O)(=O)n2cnc(C)c2)cc1Cl,-1.08% (inactive),–
COCCC(=O)N1CCC(Oc2ccc(C(=O)NCc3ccon3)cc2)CC1,-24.7% (inactive),–
Cc1ccc(CSCC2Nc3ccc(C(=O)N4CCN(c5ccc(F)cc5)CC4)cc3NC2=O)cc1 (configuration not stated),–,16.4 µM (active)
COc1cc(COCC(O)CN2CCN(Cc3ccc4c(c3)OCO4)CC2)cc(OC)c1OC (configuration not stated),1.82% (inactive),–
CCOc1c(N2CCCCC2)c(=O)c1=O,-12.1% (inactive),–
CC1CCN(C(=O)c2ccc(S(=O)(=O)Cc3cc(F)ccc3F)c([N+](=O)[O-])c2)CC1,–,16.4 µM (active)

# From PubChem BioAssay AID686978 (National Center for Advancing Translational Sciences (NCATS), 2013)
